Screen size: about 290,000 compounds; about 3,000 (1%) were called active. This is one part of a sample in which actives are shown more often than they occur. A number with no mark means an inactive call. Rule as the data show it: active = inhibition mostly above about 36% (no sharp cut-off); inactive = mostly below about 34%.

Usually inhibition stands for the relative decrease from the control value, in per cent.

A short description of this assay: inhibition of NOD1-driven NF-kB reporter – cell-based, luminescence, uHTS, primary screen (AID 1578).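 Also: HEK-293T reporter cells stimulated with the NOD1 agonist gamma-tri-DAP.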 The following applies: NOD1-driven NF-kB luciferase reporter cells, at 4 µM, active compounds read high.
Regarding `CCNC(=S)N(Cc1cc2cc(C)c(C)cc2[nH]c1=O)C1CCCC1`, the inhibition is -35%.

As for `O=C(/C=C/c1ccccc1)Nc1cccc(C(=O)O)c1`, the inhibition is 96.6% (active).

On to `Cc1ccc2c(c1)Oc1ccc(NC(=O)CCl)cc1C(=O)N2`, for which the inhibition is 103% (active).

With `Cc1nc2ccc(NC(=O)c3ccc(S(=O)(=O)N(C)C)cc3)cc2s1`, the inhibition is -37.4%.

For `O=C(c1cc(-c2ccccc2Cl)nc2ccc(Br)cc12)N1CCN(c2ccccn2)CC1`, the inhibition is -7.5%.

`CN(C(=O)c1cnc(N2CCN(c3ncccn3)CC2)c2ccccc12)c1ccc(Cl)cc1`: the inhibition is 14.2%.

With `O=C(Nc1cccc(Cl)c1)N(Cc1nc2ccccc2c(=O)[nH]1)Cc1cccs1`, the inhibition is -26.5%.

As to `COc1cccc(CN(Cc2ccco2)C(c2ccc(F)cc2)c2nnnn2C(C)(C)C)c1` (centres undefined), the inhibition is 50.8% (active).

`Cc1cc(C)n(NC(=S)NC2CCCC2)c(=O)c1C#N`: the inhibition was -10.5%.

Regarding `CC(=O)Nc1cccc(C(=O)/C=C/c2ccc(/C=C/C(=O)c3cccc(NC(C)=O)c3)cc2)c1`, the inhibition is 85.5% (active).

As for `N#CCS(=O)(=O)c1ccccc1`, the inhibition is -5.7%.

As to `O=c1c2ccccc2cnn1-c1ccc(Cl)cc1`, the inhibition is -102%.

Take `O=c1c(Cl)c(N2CCCCC2)cnn1-c1nc2ccccc2[nH]1`: the inhibition was 74.8% (active).

On to `Cc1ccccc1NC(=O)c1ccc2nccnc2c1`, for which the inhibition is -15.6%.

Consider `CCc1ccc(NC(=O)C2CCN(S(=O)(=O)c3ccc4c(c3)NC(=O)C(C)S4)CC2)cc1` (centres undefined), for which the inhibition was 30.4%.

Regarding `C=C1CC2C=C(NC(C)=O)CC(C1)C2` (centres undefined), the inhibition was -6.6%.

As to `COc1ccc(C(=O)N/C(=C\c2cccc([N+](=O)[O-])c2)C(=O)Nc2cccc(C(=O)O)c2)cc1`, the inhibition is -30.8%.

On to `Fc1cccc2sc(Nc3nnc(-c4ccccc4)o3)nc12`, for which the inhibition is 52.7%.

In the case of `CCN(C(=O)COC(=O)c1cccnc1Nc1ccccc1F)C1CCS(=O)(=O)C1` (centres undefined), the inhibition was -22.9%.

`Cc1sc2nc(SCC(=O)N(C)Cc3ccccc3)n(-c3ccccc3)c(=O)c2c1C`: the inhibition was 3.3%.

On to `CCOC(=O)[C@@H]1[C@H]2COc3cc(OC)ccc3[C@@H]2N2C(=O)N(c3ccc(Br)cc3)C(=O)[C@@]12C`, for which the inhibition was -23.3%.

Turning to `Cn1nnnc1SCCNCc1ccccc1OCc1ccccc1Cl`, the inhibition is -12.2%.

As for `CCOc1ccc(N(C)c2ccc(/C=C3/SC(=S)NC3=O)cc2)cc1`, the inhibition is 43.6%.

For `Cc1ccc(-c2nc3[nH]c(=O)cc(NC(=O)c4cccs4)n3n2)cc1`, the inhibition was -1.6%.

As to `COc1ccc(-c2csc3nc(-c4cccnc4)nc(Cl)c23)cc1OC`, the inhibition is 73.4% (active).

On to `O=C(CSCC(=O)NC1CC1)Nc1ccc2ccccc2c1`, for which the inhibition was -5.8%.

`CC(Sc1n[nH]c(N)n1)C(=O)NC1CCCCC1C` (centres undefined): the inhibition is -7.3%.

On to `O=C(N/N=C(/CC(=O)c1cccs1)C(F)(F)F)c1ccc(O)cc1`, for which the inhibition was -19.9%.

For the compound `O=C(Nc1cccc(-c2nnc(-c3ccccc3)o2)c1)C1CCCCC1`, the inhibition was 30.6% (active).

For `COc1ccccc1NC(=O)Cc1coc2cc(C)ccc12`, the inhibition was -17.5%.

Take `O=C1Cc2cc(S(=O)(=O)N3CCCCC3)ccc2N1`: the inhibition was -22.1%.

Turning to `O=c1ccc(Cl)n[nH]1`, the inhibition is 61.4% (active).

For `O=C(N/N=C/c1c(O)n(Cc2ccccc2)c(=O)c2ccccc12)c1cccnc1`, the inhibition is -5.8%.

Turning to `Cc1[nH]n(-c2ccccc2)c(=O)c1-c1ccc(Cl)cc1`, the inhibition is -30.5%.

For the compound `CC(CC(=O)NCCc1ccc(F)cc1)c1ccccc1` (centres undefined), the inhibition was -24.3%.

`COc1ccc(CCNC(=O)C2CC(=O)N(C3CCCCCCC3)C2)cc1OC` (centres undefined): the inhibition was -23.8%.

Take `C/C(CS(=O)(=O)c1ccccc1)=N\O`: the inhibition is -22.4%.

Turning to `CC(NC(=O)c1ccc2ccccc2n1)c1ccccc1` (centres undefined), the inhibition was -34.3%.

As to `Cc1ccc(C)c(C(=O)CN2C(=O)CCC2=O)c1`, the inhibition was -14.2%.

`COCCn1c(SCC(=O)NCc2ccccc2)nc2ccccc21`: the inhibition was 6.7%.

`COc1ccccc1NC(=S)N(CCN1CCOCC1)Cc1ccccc1F`: the inhibition is -31.9%.

Consider `Cc1ccc(NC(=O)CSc2nnc(C)n2CC2CCCO2)cc1` (centres undefined), for which the inhibition is -27.7%.

In the case of `COc1ccc(-c2noc(N3CCC(C(=O)NCc4ccc(F)cc4)CC3)n2)cc1`, the inhibition was -38.2%.

`Cc1ccc(C(=O)Cn2c(C)cc(C)c(C#N)c2=O)cc1`: the inhibition was -3.5%.

As for `Cc1ccc(C(=O)CSc2nnc3c4ccccc4nc(C(C)(C)C)n23)cc1`, the inhibition was 92.5% (active).

As for `CCC(Oc1ccccc1OC)C(=O)N1CC(=O)Nc2ccccc21` (centres undefined), the inhibition is 29%.

Consider `Cc1nc2cc(NC(=O)Nc3cccc4ccccc34)ccc2n1C`, for which the inhibition is -27.6%.

On to `CCOC(=O)c1cnc(Nc2nc3ccccc3o2)nc1CSC(=S)N(CC)CC`, for which the inhibition was -23%.

For `CCN(CC)CCNC(CC(=O)Nc1ccc(Cl)cc1Cl)C(=O)O` (centres undefined), the inhibition is -7%.

On to `CCc1nnc(NS(=O)(=O)c2ccc(NC(=S)NC(=O)c3ccc(OC)c(OC)c3)cc2)s1`, for which the inhibition is -10.1%.

As to `CC1(C)Cc2ccccc2-c2nc3n(c(=O)c21)CCCS3`, the inhibition is 44.3% (active).

In the case of `COC1c2ccccc2C(=O)N1CCc1ccc(Cl)cc1` (centres undefined), the inhibition is -31.1%.

On to `CCCCCCC1CC(=O)NC(=S)N1` (centres undefined), for which the inhibition was -3%.

Turning to `Cc1c(C(C)C)c(=O)n(-c2ccc(S(=O)(=O)NC(C)C)cc2)n1C`, the inhibition is 8.6%.

Source of the values: PubChem BioAssay AID1578 (Sanford-Burnham Center for Chemical Genomics, 2009).
